# Calls of active or inactive are those of the source. Unless noted, how the calls were made is not given here.
# Tests used:
# [1] = compounds binding Alexa647 anti-His antibody – biochemical, small-molecule microarray, 635 nm fluorescence, artefact control for SMM control protein annotation, primary screen (AID 1128); conditions: higher = more signal;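 further: score merges feature fluorescence with signal-to-noise for each printed compound spot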
# [2] = tested on: Human papillomavirus type 1a E7 protein (residues 1-88); assay: HPV1a E7 small-molecule binders, primary screen, biochemical, small-molecule microarray, residues 1-88, 635 nm (AID 1129); conditions: small-molecule microarray binding, fluorescence 635 nm; higher = more signal
# [3] = molecular target: Focal adhesion kinase 1 (Homo sapiens) (UniProt Q05397); assay: PTK2 protein binding on printed compound slides – biochemical, small-molecule microarray, 635/667 nm fluorescence, BSA, DTT, primary screen (AID 1130); conditions: 635 nm fluorescence, higher = more signal;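 further: composite of spot emission at 667 nm and signal to noise over triplicate slides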
# [4] = tested on: Fibrinogen (Alexa647-labelled); assay: Alexa647-fibrinogen binding to printed small molecules – biochemical, small-molecule microarray, 635/667 nm fluorescence, artefact control for SMM control-protein annotation, profiling panel (AID 1131); conditions: fibrinogen-A647 binding fluorescence, higher = more signal;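 further: z-score merges 667 nm fluorescence with per-spot signal-to-noise over triplicate slides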
# [5] = molecular target: Follistatin (Homo sapiens) (UniProt P19883); assay: FST protein binding to printed compounds – biochemical, small-molecule microarray, 635/667 nm fluorescence, primary screen (AID 1132); conditions: 635 nm fluorescence, higher = more signal
# [6] = molecular target: Fibroblast growth factor 2 (Homo sapiens) (UniProt P09038); assay: basic fibroblast growth factor binding to printed compounds – biochemical, small-molecule microarray, 635/667 nm fluorescence, primary screen (AID 1133); conditions: FGF2, fluorescence 635/667, higher = more signal
# [7] = JC-1 mitochondrial potential readout, lung cancer cells – cell-based, A549, JC-1 fluorescence, basal, 24 h, 100 nL, profiling panel (AID 1138); conditions: higher = more signal;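 further: A549 lung adenocarcinoma cells under basal conditions with no added stimulus; test concentration not given here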
# [8] = tested on: Lefty1; assay: Lefty1 protein binding to printed compounds – biochemical, small-molecule microarray, 635/667 nm fluorescence, primary screen (AID 1139); conditions: fluorescence 635/667, higher = more signal
# [9] = tested on: wheat germ agglutinin (Triticum aestivum), Alexa647-labelled; assay: Alexa647-WGA lectin binding to printed small molecules – biochemical, small-molecule microarray, 635/667 nm fluorescence, artefact control for SMM control-protein annotation, profiling panel (AID 1140); conditions: WGA-A647 binding, 635 nm fluorescence, higher = more signal;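 further: score merges 667 nm feature emission with signal to noise over triplicate slides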
# [10] = molecular target: Luciferin 4-monooxygenase (Photinus pyralis) (UniProt P08659); assay: inhibition of purified Photinus pyralis luciferase – biochemical, luminescence, purified enzyme, 2006 set, primary screen (AID 1141); conditions: purified firefly luciferase, SteadyGlo luminescence, 30 min; higher = more signal, called active from +8 up or from −8 down;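 further: cell-free assay with purified firefly luciferase at 100 ng per well in PBS; test concentration not given here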
# [11] = tested on: Wnt5a (protein binding on small-molecule microarray); assay: small molecules binding Wnt5a protein – biophysical, small-molecule microarray, 635/667 nm fluorescence, primary screen (AID 1142); conditions: 635 nm fluorescence, higher = more signal;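 further: fluorescence read at 667 nm with signal to noise per printed feature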
# [12] = ATP-based viability of Huh7 replicon cells – cell-based, CellTiter-Glo luminescence, basal, 48 h, cytotoxicity control for HCV replication inhibitor project, primary screen (AID 1143); conditions: higher = more signal, called active from +8 up or from −8 down;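 further: Huh7 hepatoma cells carrying a hepatitis C replication reporter with no stimulus; test concentration not given here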
# [13] = Pseudomonas biofilm growth suppression – PAO1 strain, BacTiter-Glo luminescence, LB-PBS, primary screen (AID 1144); conditions: P. aeruginosa PAO1 biofilm, 12 h, higher = more signal
# [14] = basal CRE-LacZ reporter activity in PC12 – cell-based, unstimulated, primary screen (AID 1145); conditions: no forskolin, luminescence, 4.5 h, higher = more signal, called active from +8 up or from −8 down
# [15] = forskolin-driven CRE-LacZ activity in PC12 – cell-based, CRE-LacZ reporter, forskolin-stimulated, primary screen (AID 1146); conditions: luminescence, 4.5 h, higher = more signal, called active from +8 up or from −8 down;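 further: PC12 cells with 6xCRE LacZ reporter stimulated by forskolin 10 µM; beta-galactosidase reporter signal reflecting CREB driven transcription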
# [16] = molecular target: Streptavidin (Streptomyces avidinii) (UniProt P22629); assay: compounds binding control protein streptavidin – biophysical, small-molecule microarray, 635/667 nm fluorescence, artefact control for SMM compound annotation, primary screen (AID 1147); conditions: higher = more signal;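 further: signal reflects streptavidin binding to arrayed compounds as a control protein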
# [17] = probe aInhba binding on compound microarray – biochemical, small-molecule microarray, 635/667 nm fluorescence, primary screen (AID 1148); conditions: higher = more signal;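 further: score merges 667nm spot fluorescence with signal-to-noise for antibody binding to printed compounds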
# [18] = molecular target: Torsin-1A (Homo sapiens) (UniProt O14656); assay: TOR1A wild-type binding on microarray – cell lysate, small-molecule microarray, lysate, 635/667 nm, primary screen (AID 1149); conditions: COS7 hTOR1A-WT lysate, 635 nm fluorescence, higher = more signal
# [19] = molecular target: Torsin-1A (Homo sapiens) (UniProt O14656); assay: torsin A mutant lysate binding on microarrays – cell lysate, small-molecule microarray, COS7 lysate, 635/667 nm fluorescence, primary screen (AID 1150); conditions: COS7 hTOR1A mutant lysate, 635 nm fluorescence, higher = more signal;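 further: score pools 667 nm emission and signal to noise measuring lysate protein binding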
# [20] = tested on: Sonic hedgehog protein (Shh); assay: Sonic hedgehog microarray binding compounds – biochemical, small-molecule microarray, 635/667 nm fluorescence, primary screen (AID 1151); conditions: 635 nm fluorescence, higher = more signal;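 further: Shh protein binding to compounds spotted on small-molecule microarray slides; score combines spot fluorescence intensity with signal-to-noise across triplicate slides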
# Chain of Streptavidin (Streptomyces avidinii) (P22629 whole entry, looked up): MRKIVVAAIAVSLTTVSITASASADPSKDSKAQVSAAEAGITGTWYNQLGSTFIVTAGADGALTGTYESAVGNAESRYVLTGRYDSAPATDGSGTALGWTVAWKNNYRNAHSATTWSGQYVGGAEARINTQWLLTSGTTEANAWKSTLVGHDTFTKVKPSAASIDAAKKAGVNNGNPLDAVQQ
# Chain of Luciferin 4-monooxygenase (Photinus pyralis) (P08659 whole entry, looked up): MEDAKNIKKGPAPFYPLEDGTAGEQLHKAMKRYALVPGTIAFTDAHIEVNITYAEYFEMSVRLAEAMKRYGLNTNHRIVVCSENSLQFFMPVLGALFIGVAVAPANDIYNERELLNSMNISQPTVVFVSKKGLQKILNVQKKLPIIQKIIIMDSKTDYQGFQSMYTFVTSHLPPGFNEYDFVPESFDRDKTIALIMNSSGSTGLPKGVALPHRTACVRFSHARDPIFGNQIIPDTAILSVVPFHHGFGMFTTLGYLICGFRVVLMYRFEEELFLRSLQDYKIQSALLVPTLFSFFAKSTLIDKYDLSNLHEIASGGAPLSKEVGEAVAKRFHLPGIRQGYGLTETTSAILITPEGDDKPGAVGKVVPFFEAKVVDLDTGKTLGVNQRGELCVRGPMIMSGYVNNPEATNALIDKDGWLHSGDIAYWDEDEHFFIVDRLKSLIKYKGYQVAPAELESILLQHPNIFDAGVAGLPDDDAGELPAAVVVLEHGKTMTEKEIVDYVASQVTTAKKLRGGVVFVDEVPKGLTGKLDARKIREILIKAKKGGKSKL
# Chain of Fibroblast growth factor 2 (Homo sapiens) (P09038 whole entry, looked up): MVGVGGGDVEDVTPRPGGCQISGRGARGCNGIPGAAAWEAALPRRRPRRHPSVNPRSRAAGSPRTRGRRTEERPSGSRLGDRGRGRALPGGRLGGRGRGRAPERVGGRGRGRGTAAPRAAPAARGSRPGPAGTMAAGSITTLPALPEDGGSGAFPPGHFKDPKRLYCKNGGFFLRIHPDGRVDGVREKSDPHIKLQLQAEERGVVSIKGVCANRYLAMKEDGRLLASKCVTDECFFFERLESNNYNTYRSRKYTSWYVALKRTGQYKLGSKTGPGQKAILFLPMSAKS
# Chain of Focal adhesion kinase 1 (Homo sapiens) (Q05397 whole entry, looked up): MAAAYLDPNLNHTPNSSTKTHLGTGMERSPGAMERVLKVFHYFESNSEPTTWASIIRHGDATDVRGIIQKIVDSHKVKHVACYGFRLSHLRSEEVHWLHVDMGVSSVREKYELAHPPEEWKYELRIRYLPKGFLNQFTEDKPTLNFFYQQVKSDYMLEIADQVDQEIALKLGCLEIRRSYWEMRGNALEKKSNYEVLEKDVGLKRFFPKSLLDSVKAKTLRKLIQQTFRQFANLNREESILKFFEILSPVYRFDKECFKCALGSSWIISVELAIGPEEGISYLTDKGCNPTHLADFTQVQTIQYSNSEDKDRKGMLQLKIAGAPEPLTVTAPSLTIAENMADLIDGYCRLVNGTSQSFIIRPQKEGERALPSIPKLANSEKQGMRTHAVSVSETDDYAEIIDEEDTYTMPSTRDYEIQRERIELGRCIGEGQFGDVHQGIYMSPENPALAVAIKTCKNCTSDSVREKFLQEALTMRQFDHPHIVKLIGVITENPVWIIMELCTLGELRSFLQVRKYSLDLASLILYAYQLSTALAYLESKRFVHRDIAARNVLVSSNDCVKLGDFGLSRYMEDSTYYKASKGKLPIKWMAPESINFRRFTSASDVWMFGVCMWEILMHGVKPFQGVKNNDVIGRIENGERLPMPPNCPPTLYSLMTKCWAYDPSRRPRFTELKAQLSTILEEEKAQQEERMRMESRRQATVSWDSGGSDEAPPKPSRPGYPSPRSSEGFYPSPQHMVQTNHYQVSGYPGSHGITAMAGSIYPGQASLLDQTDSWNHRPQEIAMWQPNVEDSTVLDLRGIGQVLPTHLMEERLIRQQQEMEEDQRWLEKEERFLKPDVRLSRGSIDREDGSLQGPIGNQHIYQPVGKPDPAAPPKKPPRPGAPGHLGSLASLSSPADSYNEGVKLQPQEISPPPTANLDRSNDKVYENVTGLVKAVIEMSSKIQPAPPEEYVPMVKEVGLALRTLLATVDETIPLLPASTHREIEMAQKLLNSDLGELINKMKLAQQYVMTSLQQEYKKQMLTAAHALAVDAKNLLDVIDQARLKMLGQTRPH
# Chain of Follistatin (Homo sapiens) (P19883 whole entry, looked up): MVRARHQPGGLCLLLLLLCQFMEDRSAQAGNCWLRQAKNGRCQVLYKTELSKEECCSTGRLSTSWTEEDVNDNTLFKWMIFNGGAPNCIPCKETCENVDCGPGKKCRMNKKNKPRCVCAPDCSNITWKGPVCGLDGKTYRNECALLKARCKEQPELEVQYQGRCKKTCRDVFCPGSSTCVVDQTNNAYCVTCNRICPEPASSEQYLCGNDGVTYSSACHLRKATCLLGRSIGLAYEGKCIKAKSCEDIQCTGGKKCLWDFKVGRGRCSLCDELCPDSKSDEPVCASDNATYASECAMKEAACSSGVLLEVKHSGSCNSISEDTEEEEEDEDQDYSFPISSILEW
# Chain of Torsin-1A (Homo sapiens) (O14656 whole entry, looked up): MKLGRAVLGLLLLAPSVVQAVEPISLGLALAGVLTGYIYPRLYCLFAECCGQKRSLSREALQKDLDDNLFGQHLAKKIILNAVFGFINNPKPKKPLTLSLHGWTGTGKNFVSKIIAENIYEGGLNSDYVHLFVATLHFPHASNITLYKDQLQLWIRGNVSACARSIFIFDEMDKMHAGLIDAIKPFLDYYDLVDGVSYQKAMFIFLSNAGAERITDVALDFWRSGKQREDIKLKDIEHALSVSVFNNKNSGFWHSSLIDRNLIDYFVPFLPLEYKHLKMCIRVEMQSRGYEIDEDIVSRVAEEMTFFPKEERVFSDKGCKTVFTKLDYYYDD
SMILES,composite z-score [1],composite z-score [2],composite z-score [3],composite z-score [4],composite z-score [5],composite z-score [6],z-score [7],composite z-score [8],composite z-score [9],z-score [10],composite z-score [11],z-score [12],z-score [13],z-score [14],z-score [15],composite z-score [16],composite z-score [17],composite z-score [18],composite z-score [19],composite z-score [20]
COCCOC(=O)N1C(=O)[C@@]2(c3cc(C#Cc4ccc(OC)cc4)ccc31)[C@H](C(=O)N1CCN(c3ncccn3)CC1)[C@H]1C(=O)O[C@H](c3ccccc3)[C@H](c3ccccc3)N1[C@@H]2c1ccc(OCCO)cc1,0.233,0.202,0.253,0.274,1.26,1.06,-1.15,0.786,0.769,-0.411 (inactive),0.044,-0.151 (inactive),-0.118 (inactive),-0.606 (inactive),-0.242 (inactive),0.531,0.397,-0.0983,0.33,1
Cc1ccc(S[C@]2(C(=O)NCC(F)(F)F)CC(=O)N(Cc3ccccc3Cl)[C@@H]2c2ccc(CO)cc2I)cc1,-1.18,-0.0053,0.395,-0.563,-0.253,-0.624,1.14,-0.558,1.13,-0.289 (inactive),-0.273,-1.36 (inactive),0.977 (inactive),3.13 (inactive),2.82 (inactive),-0.809,-0.152,-0.396,0.288,-0.155
CC(=O)OC[C@H]1O[C@H](CCON=C(C)CCC(=O)OC[C@H]2O[C@H](C#Cc3ccccc3)C=C[C@@H]2Oc2ccc(C)cc2)C=C[C@@H]1OC(C)=O,0.0004,0.125,0.369,0.185,0.496,0.592,-0.518,0.802,0.0698,0.54 (inactive),0.0159,-0.474 (inactive),0.037 (inactive),0.894 (inactive),0.452 (inactive),0.238,-0.231,0.595,0.139,0.688
CC1CC/C=C\[C@H]2OC34C=CCN(C(C)C)C(=O)[C@H]3N(CCCO)C(=O)[C@@H]4C2C(=O)O1 (stereo not given in full),1.41,-0.883,-0.716,-1.5,-1.07,-1.24,0.439,-0.837,-1.09,-0.623 (inactive),-0.439,-1.03 (inactive),1.15 (inactive),0.601 (inactive),0.371 (inactive),-1.47,0.095,1.72,-1.29,0.533
O=C1C2=CC[C@H]3C(=O)N(Cc4ccc5c(c4)OCO5)C(=O)[C@H]3[C@H]2[C@H](O)[C@@H]2O[C@H]12,1.06,0.383,0.009,0.459,0.281,0.597,0.738,0.408,-0.0306,-0.272 (inactive),-0.0194,0.279 (inactive),-0.0992 (inactive),-0.385 (inactive),-0.454 (inactive),0.57,-0.0933,0.475,0.677,0.495

# Source: PubChem BioAssay
